# Source: PubChem
# D2 PAM-1: human D2 receptor positive allosteric modulation. AID 624464. DiscoveRx D2 beta-arrestin cells, luminescence, 90 min; 100% = 57 uM dopamine signal. potentiation, % (concentration not given with the values). P14416. 360,000 tested, 0.23% active; in the data active means potentiation above about 50%; inconclusive means mostly about 30% to 49%
# Target sequence (P14416 whole entry, looked up): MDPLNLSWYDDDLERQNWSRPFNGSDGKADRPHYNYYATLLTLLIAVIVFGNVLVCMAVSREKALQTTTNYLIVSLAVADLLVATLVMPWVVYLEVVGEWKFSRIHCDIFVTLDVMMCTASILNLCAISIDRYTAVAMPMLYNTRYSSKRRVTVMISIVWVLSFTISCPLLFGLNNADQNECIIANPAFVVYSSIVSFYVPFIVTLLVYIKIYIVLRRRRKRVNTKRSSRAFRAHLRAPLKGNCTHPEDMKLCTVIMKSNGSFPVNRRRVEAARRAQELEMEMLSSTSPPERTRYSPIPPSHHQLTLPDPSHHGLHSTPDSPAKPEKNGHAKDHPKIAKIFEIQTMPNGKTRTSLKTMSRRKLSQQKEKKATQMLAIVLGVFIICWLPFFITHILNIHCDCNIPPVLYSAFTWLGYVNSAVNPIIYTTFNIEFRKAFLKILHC
#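 PathHunter D2 cells, attached overnight at 37 deg C, received compound in DMSO plus dopamine at EC20 (50 nM final) for 90 min at 37 deg C. Beta-arrestin recruitment was read as luminescence after 1 h with detection reagent at ambient temperature.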
# D2 ag-1: agonists of human D2 dopamine receptor (beta-arrestin) | 360,000 tested, 0.084% active | DiscoveRx PathHunter D2 beta-arrestin, luminescence, 90 min; 100% = 57 uM dopamine signal | P14416 | activation, % (no concentration beside the values); in the data active means activation above about 40%; inconclusive means between about 15% and that limit
#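 DiscoveRx PathHunter D2 beta-arrestin cells (2,100/well) attached overnight, then compound-stimulated 90 min at 37 C in HBSS/10 mM HEPES/0.1% Tween-20 buffer; beta-galactosidase complementation read by luminescence after 1 h at ambient temperature. Dopamine 57 uM final (EC100) as control.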
# D2 ag-2: D2 dopamine receptor (human) agonism. P14416. HEK293 T-REx D2 cells, calcium flux agonist mode. activation, % at 2 µM. 340,000 tested, 0.53% active;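 active means activation over 3 SD above normal in the single-dose calcium agonist read, cut at about 30% in these data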; further: 0% is about no effect
#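 Agonism scored from kinetic calcium signal (1 read/sec, 180 s) following compound pin transfer, after a 10 s baseline. Cells: HEK293 Trex line expressing inducible D2 receptor coupled to calcium, dye-loaded after overnight culture at 30 C.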
# D2 antagonist: antagonizes the human D2 dopamine receptor | HEK293 TREx D2 cells, calcium flux, dopamine EC80 | inhibition, % at 10 µM | 340,000 tested, 2% active | AID 485344; in the data active means inhibition above about 30%; inactive means below that, where a call was filed; further: 0% is about no effect
#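 Inhibition of EC80 dopamine-driven calcium flux, recorded kinetically, defines activity here; cells are a tetracycline-induced HEK293 T-REx line expressing force-coupled D2.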
# Apoferritin bind: binds horse apoferritin like a general anesthetic | AID 485281 | Potency, µM (titrated, usually from 77.5 µM), for the others: at the highest dose activity change, negative = displacement, actives largely listed as inhibitors | apoferritin/1-aminoanthracene competitive binding, fluorescence | 350,000 tested, 0.074% active | P02791; active means well fitted inhibition curve with a large enough effect; inconclusive means small, poorly fitted or top-dose-only effect; inactive means no such curve, though single readings can be large or run the other way; further: potency means the concentration at half of the fitted maximal effect; on the % scale 0 is the no-effect control and ±100 the full control effect; nearly all actives have a fitted effect of over 20% in size
# Target sequence (P02791 2-175 limits assumed): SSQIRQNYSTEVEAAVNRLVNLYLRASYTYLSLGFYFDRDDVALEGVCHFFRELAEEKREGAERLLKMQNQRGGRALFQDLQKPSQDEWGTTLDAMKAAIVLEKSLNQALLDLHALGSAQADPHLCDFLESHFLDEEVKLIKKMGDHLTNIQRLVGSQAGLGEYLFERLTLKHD
#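 Steps: apoferritin (10 uM) was premixed with half-saturated 1-AMA in PBS, compounds were pin-transferred, plates stood 10 min at room temperature, fluorescence was read at 380/535 nm, and curves were fitted with a Hill equation.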
# D2 PAM-2: positive allosteric modulators of human D2 dopamine receptor. potentiation, % at 10 µM. HEK293 T-REx D2, calcium flux, EC20 dopamine potentiation. 340,000 tested, 0.34% active. P14416;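 active means potentiation over 3 SD above the plate norm, cut at about 30% in these data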; further: 0% is about no effect
#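 Tetracycline-induced HEK293 T-REx cells force-coupled to calcium signalling expressed D2; compounds were pin-added after a 10 s baseline, read kinetically 180 s, then an EC20 dopamine challenge followed with a further 180 s calcium read.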
# * marks the source's active call; other numbers are inactive results; u = inconclusive; x = no result shown; ! = a repeat was not active. Rows were chosen to be rich in hits. Some 2.5% of all compounds tested hit in one or more screens of this group.
SMILES,D2 PAM-1,D2 ag-1,D2 ag-2,D2 antagonist,Apoferritin bind,D2 PAM-2
CCCCC1(CN2CCCC2=O)C(=O)NC(=O)NC1=O,-4,-1,0,45*,8%,1
COc1ccccc1N1CCN(Cc2ccccc2Cl)CC1,-14,-2,4,79*,-8%,-21
CC(=O)OC1(c2ccc(C)cc2)CN2CCC1c1ccccc12 (centres undefined),-5,2,0,8,-8%,3
O=c1[nH]c(=O)n(Cc2ccco2)c(O)c1/C=N/N1CCCCC1,-6,3,0,0,-14%,-4
CCN(CC)c1ccc(/C=C/[N+](=O)[O-])cc1,4,-4,57*,1,u,-7
CC(=NCCN1CCCCC1)c1c(O)n(-c2ccccc2)c(=O)[nH]c1=O,-9,-2,-1,7,4%,4
CC(C)[C@H]1C(=O)N2CCC[C@H]2[C@]2(O)O[C@](NC(=O)[C@@H]3C=C4c5cccc6[nH]cc(c56)C[C@H]4N(C)C3)(C(C)C)C(=O)N12,66*,80*,84*,88*,25%,-31
CC(C)OP(=O)(OC(C)C)C(O)c1ccc(Br)cc1 (centres undefined),104*,12,-1,0,3%,-4
CC(C)c1ccc(-n2c(O)c(C=NCCN3CCNCC3)c(=O)[nH]c2=S)cc1,-5,2,-1,9,-6%,-18
OC(c1ccccc1)(c1ccc(Cl)cc1)C1CN2CCC1CC2 (centres undefined),-11,-5,2,-11,3%,3
CCOC(=O)C1CCCN(c2ccc([N+](=O)[O-])c3nonc23)C1 (centres undefined),-15,4,135*,52*,4%,-8
COc1ccc(OC(=O)N(C)C[C@H]2OCc3cnnn3CCCC(=O)N([C@@H](C)CO)C[C@H]2C)cc1,-3,-2,x,x,x,x
Cc1cccc(CS(=O)(=O)Cc2ccc(C(=O)N3CCC4(CC3)OCCO4)o2)c1,16,-3,-1,40*,6%,11
Cc1ccsc1C(=O)C1CCCN(Cc2cnc(N3CCCC3)s2)C1 (centres undefined),-5,-1,1,39*,-23%,-8
COc1cccc(CNC(=O)c2cc3c(-c4ccccc4F)nn(C)c3s2)c1,x,x,1,x,53%,7
COC(=O)C1=C(c2ccc(OC(F)(F)F)cc2)C[C@@H]2CC[C@H]1N2C(=O)NCc1cc(C)oc1C(F)(F)F,-3,-7,2,21,x,-12
CN1Cc2ccccc2[C@@H]2c3cccc4[nH]cc(c34)C[C@H]21,x,x,x,x,-4%,x
COC(COC(N)=O)C1=C(N2CC2)C(=O)C(C)=C(N2CC2)C1=O (centres undefined),72*,u,x,x,x,x
C=CCn1c(O)c(C(C)=NCCN2CCOCC2)c(=O)[nH]c1=O,-3,1,1,39*,-11%,-5
COCCOC(=O)c1c(N)n(Cc2ccccc2)c2nc3ccccc3nc12,13,-2,-2,36*,473%,0
CC(=NCc1cccnc1)c1c(O)n(Cc2ccccc2)c(=O)[nH]c1=O,-7,-3,1,-5,1%,-2
CCOC(=O)CC1=C(C(=O)OCC)C2(C(=O)Nc3ccccc32)C(C#N)=C(N)O1 (centres undefined),75*,12,0,10,0%,-6
COc1ccc(-n2c(O)c(C(C)=NCCCn3ccnc3)c(=O)[nH]c2=O)cc1,-8,1,0,-7,-11%,17
CC(C)N1CCOC(c2ccc(O)c(O)c2)C1 (centres undefined),60*,83*,x,x,x,x
O=C(c1ccc2c(=O)n(Cc3ccc4c(c3)OCO4)c(=S)[nH]c2c1)N1CCC2(CC1)OCCO2,-10,-1,0,44*,-7%,6
SMILES,D2 PAM-1,D2 ag-1,D2 ag-2,D2 antagonist,Apoferritin bind,D2 PAM-2
CNC1(c2ccc(F)cc2)CCCCC1,-7,-4,x,x,x,x
CCN1CCN(c2nc([N+](=O)[O-])nn2C)CC1,-2,5,1,2,2%,2
Cc1ccc(S(=O)(=O)N(C)C)cc1NC(=O)C(C)[N+]12CCN(CC1)CC2 (centres undefined),5,-4,-7,32*,-2%,-6
COC(=O)C1=C(c2ccccc2OCc2ccccc2)C[C@@H]2CC[C@H]1N2C(=O)NCc1cccc(F)c1,-12,-3,0,-12,x,1
CCC(C)C(NC(=O)CCCNC(=O)CCC(=O)OC1O[C@H]2OC3(C)CC[C@H]4[C@H](C)CCC(C1C)C24OO3)C(=O)O (some centres undefined),x,x,0,18,5%,16
Cc1ccc(CN2CCCC(C(=O)c3sccc3C)C2)o1 (centres undefined),-17,-2,1,23,-22%,-19
CC1CN(c2cc([N+](=O)[O-])ccc2Cl)CC(C)N1 (centres undefined),-4,-3,0,69*,-15%,-19
c1ccc2c(c1)Nc1ccccc1S2,68*,u,2,-13,2%,4
COc1ccccc1N1CCN(Cc2cnc(-c3ccccc3)[nH]2)CC1,-21,-3,0,57*,-1%,-13
Nc1c(Br)cc2c3c(cccc13)-c1ccccc1-2,60*,7,x,x,x,x
CCOC(=O)c1c(N)n(Cc2ccco2)c2nc3ccccc3nc12,-10,-8,11,30*,632%,-13
C=C1C2CCC3[C@@](CC[C@@H]4C(C(=O)O)CC(OC5OC(CO)C(OS(=O)(=O)O)C(OS(=O)(=O)O)C5OC(=O)CC(C)C)C[C@]34C)(C2)C1O (some centres undefined),x,x,x,x,0%,x
CN(C)CCN(C(=O)c1ccc(S(=O)(=O)N2CCc3ccccc32)cc1)c1nc2ccc(F)cc2s1,-22,-6,-1,69*,u,-18
Cc1ccccc1NC(=NCCCN1CC1)Nc1ccccc1C,-17,-3,x,x,x,x
C[C@H]1OC[C@@H](C[N+](C)(C)C)O1,1,-6,40*,13,-8%,-6
COc1cc(CN2CC=C(c3ccc(F)cc3)CC2)cc(OC)c1,-2,-2,0,81*,-2%,-30
Cc1cc(/C=C2\C(=O)NC(=O)N(c3ccc(Br)cc3)C2=O)c(C)n1C,-3,-4,0,12,-6%,2
CN1CCN(c2ccc([N+](=O)[O-])c(NCc3ccco3)c2)CC1,-43,-2,-1,53*,4%,-18
CCC(=O)OC1(Cc2ccc(CC)cc2)CC(C)N(C)CC1C (centres undefined),-7,-7,0,22,4%,-23
CC(=O)N1CCC2(CC1)CC(=O)c1cc(OCC(=O)N3CCC4(CC3)OCCO4)ccc1O2,2,2,0,0,245%,31*
